Source: PubChem BioAssay AID1159580 (chemical genetic matrix, 2015)
“And” between values parts separate entries of the source, which are not always exact repeats. Identical values can stand only once. The whole screen tested about 5,500 compounds, of which about 2,000 (36%) were called active. Roughly 18% stayed inconclusive and do not appear here. Rule as the data show it: active = normalized growth mostly below about 0.91 (no sharp cut-off); inconclusive = no clear call, values can overlap the other calls; inactive = mostly above about 0.92. The list shows a part of the results.

Assay: chemical genetic growth profiling, strain panel (AID 1159580);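 also: tested at 20 µM; growth read once vehicle control cultures reached saturation at 30 °C; 1 = growth at the plate median or of vehicle wells; lower values mean less growth of the strain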
Settings: growth OD

Measured: normalized growth

CCN(CCCCOC(=O)c1ccc(OC)c(OC)c1)C(C)Cc1ccc(OC)cc1 (configuration not stated)
inactive: S. cerevisiae deletion strains, locus YAL013W, strain DEP1, active compounds read low 0.982 | S. cerevisiae deletion strains, locus YBR021W, strain FUR4, active compounds read low 0.989 | S. cerevisiae deletion strains, locus YBR229C, strain ROT2, active compounds read low 0.95 | S. cerevisiae deletion strains, locus YCL029C, strain bik1, active compounds read low 0.99 | S. cerevisiae deletion strains, locus YDL035C, strain GPR1, active compounds read low 0.972 | S. cerevisiae deletion strains, locus YDL074C, strain BRE1, active compounds read low 0.987 | S. cerevisiae deletion strains, locus YDL101C, strain DUN1, active compounds read low 0.988 | S. cerevisiae deletion strains, locus YDL134C, strain PPH21, active compounds read low 0.988 | S. cerevisiae deletion strains, locus YDL185W, strain tfp1, active compounds read low 0.991 | S. cerevisiae deletion strains, locus YDL192W, strain arf1, active compounds read low 0.982 | S. cerevisiae deletion strains, locus YDR101C, strain arx1, active compounds read low 0.995 | S. cerevisiae deletion strains, locus YDR150W, strain NUM1, active compounds read low 0.96 | S. cerevisiae deletion strains, locus YDR162C, strain NBP2, active compounds read low 0.977 | S. cerevisiae deletion strains, locus YDR318W, strain mcm21, active compounds read low 0.999 | S. cerevisiae deletion strains, locus YDR388W, active compounds read low 0.998 | S. cerevisiae deletion strains, locus YDR502C, strain sam2, active compounds read low 0.98 | S. cerevisiae deletion strains, locus YEL061C, strain CIN8, active compounds read low 0.979 | S. cerevisiae deletion strains, locus YER110C, active compounds read low 0.963 | S. cerevisiae deletion strains, locus YER155C, strain BEM2, active compounds read low 0.999 | S. cerevisiae deletion strains, locus YER167W, strain BCK2, active compounds read low 0.989 | S. cerevisiae deletion strains, locus YGL078C, strain dbp3, active compounds read low 0.997 | S. cerevisiae deletion strains, locus YGL086W, strain mad1, active compounds read low 0.965 | S. cerevisiae deletion strains, locus YGL248W, strain PDE1, active compounds read low 0.98 | S. cerevisiae deletion strains, locus YGR078C, strain PAC10, active compounds read low 0.995 | S. cerevisiae deletion strains, locus YGR135W, strain pre9, active compounds read low 1.02 | S. cerevisiae deletion strains, locus YGR229C, strain SMI1, active compounds read low 0.978 | S. cerevisiae deletion strains, locus YGR252W, strain gcn5, active compounds read low 0.937 | S. cerevisiae deletion strains, locus YHR030C, strain SLT2, active compounds read low 0.989 and 0.965 | S. cerevisiae deletion strains, locus YHR079C, strain IRE1 (second series), active compounds read low 0.992 | S. cerevisiae deletion strains, locus YHR079C, strain IRE1, active compounds read low 0.956 | S. cerevisiae deletion strains, locus YHR094C, strain hxt1, active compounds read low 0.989 | S. cerevisiae deletion strains, locus YHR129C, strain ARP1, active compounds read low 0.993 | S. cerevisiae deletion strains, locus YHR200W, strain rpn10, active compounds read low 0.992 | S. cerevisiae deletion strains, locus YIL066C, strain RNR3, active compounds read low 0.968 | S. cerevisiae deletion strains, locus YIL073C, strain SPO22, active compounds read low 0.986 | S. cerevisiae deletion strains, locus YIL125W, strain kgd1, active compounds read low 0.985 | S. cerevisiae deletion strains, locus YIR030C, strain dcg1, active compounds read low 0.978 | S. cerevisiae deletion strains, locus YJL095W, strain BCK1, active compounds read low 1.03 and 0.98 | S. cerevisiae deletion strains, locus YJL134W, strain LCB3, active compounds read low 0.979 | S. cerevisiae deletion strains, locus YJL168C, strain set2, active compounds read low 0.995 | S. cerevisiae deletion strains, locus YJL187C, strain SWE1 (second series), active compounds read low 1 | S. cerevisiae deletion strains, locus YJR043C, strain POL32, active compounds read low 1.01 | S. cerevisiae deletion strains, locus YJR066W, strain TOR1, active compounds read low 0.913 | S. cerevisiae deletion strains, locus YJR075W, strain HOC1, active compounds read low 0.98 | S. cerevisiae deletion strains, locus YKL009W, strain mrt4, active compounds read low 0.95 | S. cerevisiae deletion strains, locus YKL068W, active compounds read low 0.998 | S. cerevisiae deletion strains, locus YKL085W, strain MDH1 (second series), active compounds read low 0.987 | S. cerevisiae deletion strains, locus YKL085W, strain MDH1, active compounds read low 0.987 | S. cerevisiae deletion strains, locus YKL190W, strain CNB1, active compounds read low 0.99 | S. cerevisiae deletion strains, locus YKR001C, strain vps1, active compounds read low 0.988 | S. cerevisiae deletion strains, locus YLR039C, strain RIC1, active compounds read low 0.983 | S. cerevisiae deletion strains, locus YLR058C, strain SHM2, active compounds read low 0.967 | S. cerevisiae deletion strains, locus YLR102C, strain apc9, active compounds read low 0.993 | S. cerevisiae deletion strains, locus YLR113W, strain HOG1, active compounds read low 0.956 | S. cerevisiae deletion strains, locus YLR262C, strain YPT6, active compounds read low 0.937 | S. cerevisiae deletion strains, locus YLR268W, strain sec22, active compounds read low 1.07 | S. cerevisiae deletion strains, locus YLR330W, strain CHS5, active compounds read low 0.977 | S. cerevisiae deletion strains, locus YLR342W, strain FKS1 (second series), active compounds read low 0.985 | S. cerevisiae deletion strains, locus YLR371W, strain rom2, active compounds read low 0.972 | S. cerevisiae deletion strains, locus YLR418C, strain cdc73, active compounds read low 0.956 | S. cerevisiae deletion strains, locus YML016C, strain PPZ1, active compounds read low 0.978 | S. cerevisiae deletion strains, locus YML032C, strain rad52, active compounds read low 1 | S. cerevisiae deletion strains, locus YML124C, strain tub3, active compounds read low 0.985 | S. cerevisiae deletion strains, locus YMR078C, strain ctf18, active compounds read low 0.987 | S. cerevisiae deletion strains, locus YMR223W, strain ubp8, active compounds read low 0.971 | S. cerevisiae deletion strains, locus YMR263W, strain SAP30, active compounds read low 0.978 | S. cerevisiae deletion strains, locus YMR307W, strain GAS1, active compounds read low 1.01 | S. cerevisiae deletion strains, locus YNL067W, strain RPL9B, active compounds read low 1.01 | S. cerevisiae deletion strains, locus YNL128W, strain TEP1, active compounds read low 0.968 | S. cerevisiae deletion strains, locus YNL153C, strain GIM3, active compounds read low 1 | S. cerevisiae deletion strains, locus YNL183C, strain NPR1, active compounds read low 0.9 | S. cerevisiae deletion strains, locus YNL233W, strain BNI4, active compounds read low 0.996 | S. cerevisiae deletion strains, locus YNL250W, strain rad50, active compounds read low 0.987 | S. cerevisiae deletion strains, locus YNL271C, strain bni1, active compounds read low 0.999 | S. cerevisiae deletion strains, locus YNL298W, strain CLA4, active compounds read low 0.99 | S. cerevisiae deletion strains, locus YNL307C, strain MCK1, active compounds read low 0.983 | S. cerevisiae deletion strains, locus YNL322C, strain KRE1, active compounds read low 0.982 | S. cerevisiae deletion strains, locus YNR052C, strain pop2, active compounds read low 1.01 | S. cerevisiae deletion strains, locus YOL006C, strain TOP1, active compounds read low 0.966 | S. cerevisiae deletion strains, locus YOL012C, strain htz1 1.08 | S. cerevisiae deletion strains, locus YOL147C, strain pex11, active compounds read low 0.987 | S. cerevisiae deletion strains, locus YOR061W, strain CKA2, active compounds read low 0.974 | S. cerevisiae deletion strains, locus YOR069W, strain VPS5, active compounds read low 0.986 | S. cerevisiae deletion strains, locus YOR136W, strain idh2, active compounds read low 0.981 | S. cerevisiae deletion strains, locus YOR144C, strain elg1, active compounds read low 0.991 | S. cerevisiae deletion strains, locus YOR184W, strain ser1, active compounds read low 0.974 | S. cerevisiae deletion strains, locus YOR231W, strain MKK1, active compounds read low 0.964 | S. cerevisiae deletion strains, locus YOR316C, strain cot1, active compounds read low 0.992 | S. cerevisiae deletion strains, locus YPL055C, strain LGE1, active compounds read low 0.963 | S. cerevisiae deletion strains, locus YPL241C, strain CIN2, active compounds read low 0.989 | S. cerevisiae deletion strains, locus YPL256C, strain CLN2, active compounds read low 0.961 | S. cerevisiae deletion strains, locus YPR119W, strain clb2, active compounds read low 0.987 | S. cerevisiae deletion strains, locus YPR141C, strain kar3, active compounds read low 0.979 | S. cerevisiae deletion strains, locus YPR163C, strain tif3, active compounds read low 0.992 | S. cerevisiae deletion strains, locus YPR167C, strain met16, active compounds read low 0.997 | S. cerevisiae deletion strains, strain wtn01, active compounds read low 1.01 | S. cerevisiae strains, strain wild type, active compounds read low 0.98
